Measurements taken from PubChem BioAssay (NCATS).
Records with an inconclusive call do not appear. Activity calls are given as the source filed them. Calls follow the shape of the dose curve; as a rule, active = well fitted cell-killing curve with a large enough effect; inconclusive = small, poorly fitted or top-dose-only effect, or effect the other way; inactive = flat fitted curve, though single readings scatter.

Columns and labels:
Assay in all cases: Primary qHTS to identify gynecologic anti-cancer compounds using libraries of approved drugs and bioactive compounds (AID 1345084); also: nearly all actives have a fitted effect of over 55% in size
Settings in all cases: Gynecologic cancer cell panel viability, ATPlite luminescence, 48 h; series mostly up to 57.5 µM
[1] = test system: PA-1
In short: (§1)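 Five-point cytotoxicity, 48 h drug exposure at 37 C, 5% CO2, on cells seeded 16 h beforehand. ATP content read by ATPlite luminescence.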

[2] = test system: SKOV3
In short: as §1

[3] = test system: Tov-21-G
In short: as §1

[4] = test system: Tov112D
In short: as §1
% is scaled to controls: 0 for no effect and ±100 for the full control effect; potency is read from the fitted curve at half-maximal effect.

O=C(NCCN1CCOCC1)c1cc2c(Oc3ccc(NC(=O)C4(C(=O)Nc5ccc(F)cc5)CC4)cc3)ccnc2[nH]1
inactive: Potency [1] | Potency [2] | Potency [3] | Potency [4]

CCC(C)(OC(C)=O)C(=O)O[C@H]1[C@H](OC(C)=O)[C@]2(CO)[C@H](O)[C@H](O)[C@]3(C)C(=CCC4[C@@]5(C)CC[C@H](O[C@@H]6O[C@H](C(=O)O)[C@@H](O)[C@H](O[C@@H]7OC[C@H](O)[C@H](O[C@@H]8OC[C@H](O)[C@H](O)[C@H]8O)[C@H]7O)[C@H]6O[C@@H]6O[C@H](CO)[C@@H](O)[C@H](O)[C@H]6O)C(C)(C)C5CC[C@]43C)[C@@H]2CC1(C)C (some centres not stated)
inactive: activity change, negative = cytotoxicity [1] -11.2% [at 6.55 µM] | activity change, negative = cytotoxicity [2] -31.7% [at 6.55 µM] | activity change, negative = cytotoxicity [3] -3.66% [at 6.55 µM] | activity change, negative = cytotoxicity [4] -10.5% [at 6.55 µM]

CC(=O)O[C@@H]1CC[C@@]2(C)C(CC[C@]3(C)C2[C@H](O)C=C2[C@H]4[C@@H](C)[C@H](C)CC[C@]4(C)CC[C@]23C)[C@@]1(C)C(=O)O (some centres not stated)
inactive: Potency [1] | Potency [2] | Potency [3] | Potency [4]

O=S(=O)(N[C@H]1CCCC[C@@H]1N1CCOCC1)c1ccc(Cl)cc1
inactive: Potency [1] | Potency [2] | Potency [3] | Potency [4]

COc1cc(CCc2ccc(OCC=C(C)C)cc2)cc(OC)c1OC
inactive: Potency [1] | Potency [2] | Potency [3] | Potency [4]

COC(=O)c1cc2c(C(F)(F)F)cc(-c3ccccc3)cc2n1O
inactive: Potency [1] | Potency [2] | Potency [3] | Potency [4]

CO[C@H]1O[C@@H]2O[C@@]3(C)CCC4[C@H](C)CCC([C@H]1C)[C@]42OO3 (some centres not stated)
inactive: Potency [1] | Potency [2] | Potency [3] | Potency [4]

C=C(CCC1C(C)(O)CCC2C(C)(C)C(O)CCC12C)C(O)CO (configuration not stated)
inactive: Potency [1] | Potency [2] | Potency [3] | Potency [4]

CC1OC(OC2C(O)COC(O[C@@H]3[C@@H](O)[C@@H](O)[C@H](OC4C(OC(=O)[C@]56CCC(C)(C)CC5C5=CCC7[C@@]8(C)C[C@H](O)[C@H](OC9OC(CO)C(O)C(O)C9O)[C@@](C)(CO)C8[C@H](O)C[C@@]7(C)[C@]5(C)CC6)OCC(O)C4O)O[C@H]3C)C2O)C(O)C(O)C1O (some centres not stated)
inactive: activity change, negative = cytotoxicity [1] 0.113% [at 6.55 µM] | activity change, negative = cytotoxicity [2] -8.72% [at 6.55 µM] | activity change, negative = cytotoxicity [3] -21.3% [at 6.55 µM] | activity change, negative = cytotoxicity [4] -9.06% [at 6.55 µM]

C#CCCCn1cc(-c2cccc3c2N[C@H](C)CC(=O)N3)cn1
active: Potency [1] 7.08 µM
inactive: Potency [2] | Potency [3] | Potency [4]

O=C(Nc1ccn(Cc2ccc(O)cc2C(F)(F)F)n1)c1c(F)cccc1F
inactive: Potency [1] | Potency [2] | Potency [3] | Potency [4]

Cc1cc(-c2cc(OC(=O)c3ccccc3)ccc2Cl)cc2nnc(Nc3ccc(OCCN4CCCC4)cc3)nc12
inactive: Potency [1] | Potency [2] | Potency [3] | Potency [4]

CC(=O)O[C@H]1C[C@H](OC(C)=O)[C@]2(C)[C@H](CC[C@@]34O[C@@H]3C3=C(C)C(=O)O[C@@H]3C[C@H]42)C1(C)C
inactive: Potency [1] | Potency [2] | Potency [3] | Potency [4]

Cc1ccc(S(=O)(=O)N2CCC[C@H]2c2ccc(F)cc2)cc1
inactive: Potency [1] | Potency [2] | Potency [3] | Potency [4]

CCN(CC)CCCS(=O)(=O)N[C@H](CCc1ccccc1)c1nc(Cc2ccc(Br)cc2)no1
inactive: Potency [1] | Potency [2] | Potency [3] | Potency [4]

CC(C)CCNc1ncccc1C(=O)N1CCN(Cc2ccccc2)CC1
inactive: Potency [1] | Potency [2] | Potency [3] | Potency [4]

Cn1ncc(Cl)c1-c1cc(C(=O)N[C@H](CN)Cc2ccc(F)c(F)c2)sc1Cl
inactive: Potency [1] | Potency [4]
active: Potency [2] 14.1 µM | Potency [3] 0.891 µM

CC1(C=O)CCCC2(C)C1CCC13CC(CO)C(CCC12)C3 (configuration not stated)
inactive: Potency [1] | Potency [2] | Potency [3] | Potency [4]

CNC(=O)[C@@H](c1ccccc1)N1CCc2cc(OC)c(OC)cc2[C@@H]1CCc1ccc(C(F)(F)F)cc1
inactive: Potency [1] | Potency [2] | Potency [3] | Potency [4]

CN(C)C(=O)Nc1cc(-c2ccccc2)ccc1N(C)C
inactive: Potency [1] | Potency [2] | Potency [3] | Potency [4]

O=C(Nc1ccc(C(F)(F)F)cn1)N1CCN(c2ncccc2C(F)(F)F)CC1
inactive: Potency [1] | Potency [2] | Potency [3] | Potency [4]

O=C(COc1ccc2ccccc2c1Br)Nc1cccnc1
inactive: Potency [1] | Potency [2] | Potency [3] | Potency [4]

CC(C)CCNC(=O)c1ccc2c(c1)nc(Nc1n[nH]c3ccc(-c4ccccc4OC(F)(F)F)cc13)n2C1CCC(O)CC1 (configuration not stated)
inactive: Potency [1] | Potency [2] | Potency [3] | Potency [4]

COc1cc(-c2nc(N[C@H](CO)Cc3ccccc3)ccc2C(=O)NCCOc2ccccc2)cc(OC)c1OC
inactive: Potency [1] | Potency [2] | Potency [3] | Potency [4]

COC(=O)C(Cc1ccc(OCCn2c(=O)sc3cc(C(=O)c4ccccc4)ccc32)cc1)C(=O)OC
inactive: Potency [1] | Potency [2] | Potency [3] | Potency [4]

Cc1ccccc1C(C(=O)NC1CCCCC1)N(C(=O)Cn1cnc2ccccc21)c1cccc(F)c1 (configuration not stated)
inactive: Potency [1] | Potency [2] | Potency [3] | Potency [4]

COc1c(C)cc(NC(=O)c2nn(Cc3ccc(F)cc3)c3c2CN(C(=O)c2ccc[nH]2)C[C@]3(C)C(N)=O)cc1C
inactive: activity change, negative = cytotoxicity [1] 15.5% [at 11.6 µM] | activity change, negative = cytotoxicity [2] -24.2% [at 11.6 µM] | activity change, negative = cytotoxicity [3] 11.9% [at 11.6 µM] | activity change, negative = cytotoxicity [4] 9.54% [at 11.6 µM]

Nc1nc2c(s1)CCN(Cc1ccc(Cl)cc1)CC2
inactive: Potency [1] | Potency [2] | Potency [3] | Potency [4]

C=C1CCC2C(C)(C(=O)O)CCCC2(C)C1CCC1=CCOC1=O (configuration not stated)
inactive: Potency [1] | Potency [2] | Potency [3] | Potency [4]

C/C=C/C=C/c1cc2c(C=O)c(O)c(CC=C(C)C)cc2o1
inactive: Potency [1] | Potency [2] | Potency [3] | Potency [4]

C=CC(C)(C)C12CC3C(=O)N4C(CC5(C(C)(C)C=C)c6ccccc6NC45)C(=O)N3C1Nc1ccccc12 (configuration not stated)
inactive: Potency [1] | Potency [2] | Potency [3] | Potency [4]

O=C1Nc2ccccc2-c2nc3ccccc3c(=O)n2-c2c(O)cccc21
inactive: Potency [1] | Potency [2] | Potency [3] | Potency [4]

O=C(Nc1ncc([N+](=O)[O-])s1)c1ccccc1O
inactive: Potency [1] | Potency [2] | Potency [3] | Potency [4]

C[C@@H](O[C@H]1OCCN(Cc2nn(P(=O)(O)O)c(=O)[nH]2)[C@H]1c1ccc(F)cc1)c1cc(C(F)(F)F)cc(C(F)(F)F)c1
inactive: Potency [1] | Potency [2] | Potency [3] | Potency [4]

COc1ccccc1N1CCN(CC(C(=O)NC(C)(C)C)c2ccccc2)CC1 (configuration not stated)
inactive: Potency [1] | Potency [2] | Potency [3] | Potency [4]

Cc1ccc(C)c(NS(=O)(=O)c2cc(C(=O)Nc3ccccc3-c3ccccc3)ccc2C)c1
inactive: Potency [1] | Potency [2] | Potency [3] | Potency [4]

Cc1cc(C)cc(-c2cnc3cc(Cl)c(-c4cccc(O)c4)cc3c2OCCCN)c1
inactive: Potency [1] | Potency [2] | Potency [3] | Potency [4]

O=C(NCC(=O)N1CCCC1)Nc1ccc2cnccc2c1
inactive: Potency [1] | Potency [2] | Potency [3] | Potency [4]

C[C@@H]1CC[C@]2(C(=O)O)CC[C@]3(C)C(=CCC4[C@@]5(C)CC[C@H](O)[C@](C)(C(=O)O)C5CC[C@]43C)C2[C@]1(C)O (some centres not stated)
inactive: Potency [1] | Potency [2] | Potency [3] | Potency [4]

CN1CCN(C2=Nc3ccccc3Nc3ccc(OS(=O)(=O)C(F)(F)F)cc32)CC1
inactive: Potency [1] | Potency [2] | Potency [3] | Potency [4]

CNC(=O)COC(=O)N1CCC(CCc2ccc(Cl)cc2)CC1
inactive: Potency [1] | Potency [2] | Potency [3] | Potency [4]

CCCCCc1ccc(/C=C/C(=O)Nc2cc(Cl)ccc2C(=O)O)cc1
inactive: Potency [1] | Potency [2] | Potency [3] | Potency [4]

Fc1ccc(N2CCCCC2)c(NC(=S)c2ccncc2)c1
inactive: Potency [1] | Potency [2] | Potency [3] | Potency [4]

C=C(C)C(=O)O[C@H]1[C@H]2C(=C)C(=O)O[C@@H]2/C=C(\CO)CC/C=C(/C=O)[C@@H]1O
inactive: Potency [1] | Potency [2] | Potency [3] | Potency [4]

C=C[C@](C)(O)CC[C@H]1C(C)=CC(=O)[C@H]2C(C)(C)CCC[C@]12C
inactive: Potency [1] | Potency [2] | Potency [3] | Potency [4]

C=CC(C)(C)c1[nH]c2ccccc2c1C[C@@H]1NC(=O)[C@H](C)NC1=O
inactive: Potency [1] | Potency [2] | Potency [3] | Potency [4]

COC1CC(O[C@H]2CC[C@]3(C)C4CC[C@]5(C)C(C6=CC(=O)OC6)=CCC56OC46CC[C@@H]3C2)OC(C)C1O[C@@H]1O[C@H](CO[C@@H]2O[C@H](CO)[C@@H](O)[C@H](O)[C@H]2O)[C@@H](O)[C@H](O)[C@H]1O (some centres not stated)
active: Potency [1] 3.98 µM | Potency [2] 3.16 µM | Potency [3] 2.24 µM | Potency [4] 2 µM

Cc1ccc(C)c(NC(=O)[C@@H]2CCCN2S(=O)(=O)c2cccc3cccnc23)c1
inactive: Potency [1] | Potency [2] | Potency [3] | Potency [4]

C=CCC1=C[C@]2(OC)[C@H](C)[C@@H](c3ccc4c(c3)OCO4)O[C@]2(OC)CC1=O
inactive: Potency [1] | Potency [2] | Potency [3] | Potency [4]

CCOc1ccc(S(=O)(=O)N2CCCCCC2)c2ccccc12
inactive: Potency [1] | Potency [2] | Potency [3] | Potency [4]

c1cc(NC2CCNCC2)nc(-c2cnc3ccccn23)c1
active: Potency [1] 20 µM | Potency [2] 8.91 µM | Potency [3] 15.8 µM | Potency [4] 20 µM

O=C(O)c1cc(N(Cc2ccc(C3CCCCC3)cc2)C(=O)c2ccc(Oc3ccccc3)cc2)ccc1O
inactive: Potency [1] | Potency [2] | Potency [3] | Potency [4]

C[C@@H](NC(=O)C(=O)c1c[nH]c2ccc([N+](=O)[O-])cc12)c1ccccc1
inactive: Potency [1] | Potency [2] | Potency [3] | Potency [4]
